The results in this text go back to PubChem BioAssay AID588475 (Sanford-Burnham Center for Chemical Genomics, 2011).

The whole screen tested about 350,000 compounds, of which about 2,100 (0.6%) were called active. What follows is part of a selection rich in actives, with near analogues and random picks from the rest. Unmarked numbers belong to inactive results.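 The calls were made as follows: active = inhibition of the ligand-induced calcium signal above about 50% at the single tested concentration (limit read from the data); inactive = the rest.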

This experiment in a line: blockers of CRF-evoked CRF-R2/CRF-BP calcium response – cell-based, HEK293, calcium dye fluorescence, uHTS, primary screen (AID 588475). The settings on record: CRF-induced calcium fluorescence, at 11.8 µM, active compounds read high.
Usually inhibition stands for the drop in the measured response relative to a control, in per cent. For `O=C(NNC(=O)c1ccccc1O)c1ccccc1O`, the inhibition was 24.2%.

Turning to `CC1(C)CC(=O)C(N=Nc2c(F)cccc2F)=C(O)C1`, the inhibition was 14.8%.

With `COc1ccc(C2(c3ccc(OC)cc3)NC(=O)N(CC(=O)Nc3cc(C)on3)C2=O)cc1`, the inhibition was -31.2%.

Take `COc1ccc(CCNC2=C(Cl)C(=O)N(Cc3ccccc3)C2=O)cc1OC`: the inhibition is 54% (active).

With `COc1cc(OC)cc(C(=O)N[C@H](C(=O)OCC(=O)NC(C)c2ccccc2)C(C)C)c1` (some centres not stated), the inhibition is -108%.

As to `COc1ccc(/C=C/C(=O)Nc2c(C)nn(C)c2C)cc1COc1ccc(Br)cc1`, the inhibition is 60.5% (active).

For the compound `Cc1cccc(N2Cc3ccccc3C2=NC(=O)c2ccc(Cl)nc2)c1`, the inhibition was -4.54%.

For `CN(C(=O)CCNC(=O)Cn1ccc2ccccc2c1=O)c1ccc(Br)cc1`, the inhibition is 1.39%.

In the case of `CCOc1ccc(NC(=O)Nc2cc(C)ccc2OC)cc1`, the inhibition is 54.1% (active).

On to `COc1ccc([N+](=O)[O-])cc1N(CC(O)Cn1nnc2ccccc21)S(=O)(=O)c1ccc(C)cc1` (configuration not stated), for which the inhibition was 67.3% (active).

For the compound `Cc1cc(OC(=O)c2ccc(Cl)cc2)cc(=O)n1C`, the inhibition is 11.4%.

As to `Cc1cccc(N2CCN(C(=O)c3cnn4c(C(F)F)cc(-c5ccccc5)nc34)CC2)c1C`, the inhibition is -11.8%.

On to `Cc1nn(C(=O)c2ccoc2C)c(N)c1-c1ccccc1`, for which the inhibition is 4.6%.

Turning to `COc1cccc(C(=O)N2CCCC(CCC(=O)NCc3ccc(F)c(F)c3)C2)c1` (configuration not stated), the inhibition is 50.4% (active).

As for `O=C(CCN1C(=O)c2ccccc2C1=O)Nc1cccc(F)c1`, the inhibition is -0.74%.

For the compound `CCCN(CCc1ccccc1)C1CCc2c(O)cccc2C1` (configuration not stated), the inhibition is -13%.

Regarding `COc1cccc(CNC(=O)CCN2C(=S)NC(C)(C)CC2C)c1` (configuration not stated), the inhibition was 3.81%.

Regarding `CC(C)CCOc1ccc(C(=O)Nc2cc(S(=O)(=O)N3CCOCC3)ccc2N2CCOCC2)cc1`, the inhibition is 19.1%.

As to `Cc1ccc(OCc2nnc(NC(=O)OCC(C)C)s2)cc1`, the inhibition is -2.73%.

Regarding `CC(=O)Oc1c(C(=O)c2nnc(C)o2)c(=O)n(Cc2ccccc2)c2ccccc12`, the inhibition was -18.6%.

Turning to `O=S(=O)(Nc1ccccc1N1CCOCC1)c1ccc(Cl)s1`, the inhibition was -0.68%.

`O=C(COC(=O)c1cncc(Br)c1)Nc1ccc(S(=O)(=O)N2CCOCC2)cc1`: the inhibition is 5.84%.

With `Cc1nc(C)c2c(c1C(F)(F)F)-c1ccccc1C2(F)F`, the inhibition is -1.72%.

Turning to `O=C(Nc1ccc(Br)cc1)c1cc(S(=O)(=O)Nc2ccccn2)ccc1Cl`, the inhibition is -2.82%.

Turning to `NC(=O)CSC1=Nc2ccccc2C2=NC(CCC(=O)NCc3ccc(F)cc3)C(=O)N12` (configuration not stated), the inhibition was 15.6%.

Regarding `CN1CN(C)c2ccc([N+](=O)[O-])c3cccc1c23`, the inhibition is 4.39%.

`COc1ccc(CCNC(=O)COC(=O)c2ncc(Cl)c(Cl)c2Cl)cc1OC`: the inhibition is -0.24%.

In the case of `C[C@@H]1CN([C@H](C)CO)C(=O)CCCn2nncc2CO[C@@H]1CN(C)C(=O)OCc1ccccc1`, the inhibition was -0.52%.

As to `CCCCn1c(N)c(N(CCC(C)C)C(=O)COC(=O)c2ccc(CC)cc2)c(=O)[nH]c1=O`, the inhibition was -14.7%.

On to `Cc1cccc(CSc2nc3c(c(=O)n2C)SCC3)c1`, for which the inhibition was 59.8% (active).

In the case of `O=C(Nc1ccc(S(=O)(=O)N2CCOCC2)cc1)c1ccc2ncsc2c1`, the inhibition is 1.25%.

In the case of `CC1Cc2ccccc2N1C(=O)Cn1cnc2ccccc2c1=O` (configuration not stated), the inhibition was 0.2%.

For the compound `COc1ccc(SC[C@H](Cc2ccccc2)N2CCN(CCc3ccccc3)CCC2=O)cc1`, the inhibition is -0.63%.

As for `CSc1nnc(-c2ccc(C(F)(F)F)cn2)o1`, the inhibition is 4.97%.

Turning to `CCCc1nc2c(C)cc(-c3nc4ccccc4n3C)cc2n1Cc1ccc(-c2ccccc2C(=O)O)cc1`, the inhibition was 17.1%.

With `Cc1ccc(S(=O)(=O)c2c[nH]c3ccc(C)cc3c2=O)cc1`, the inhibition is -6.79%.

`CS(=O)(=O)C1=NN2C(=N)/C(=C\c3ccc(OCCOc4ccccc4)cc3)C(=O)N=C2S1`: the inhibition was 26.8%.

`CC1CCN(C(=S)NC2CC3CCC2C3)CC1` (configuration not stated): the inhibition is 18.3%.

Take `O=C(Cc1cccs1)N/N=C/c1ccc(OCc2ccccc2)cc1`: the inhibition was -49.7%.

As to `O=C(c1ccc(-n2cnnn2)cc1)N1CCN(C(c2ccccc2)c2ccccc2)CC1`, the inhibition was 14.7%.

Turning to `Nc1nc(SCC(=O)Nc2cc(C(F)(F)F)ccc2Cl)[nH]c(=O)c1NC(=O)c1ccco1`, the inhibition is 0.81%.

As for `CN(C(=O)c1cccc(NC(=O)Cc2ccc([N+](=O)[O-])cc2)c1)C1CCC1`, the inhibition is 10.4%.

Regarding `Cc1ccc(S(=O)(=O)NC(=O)c2cccc(C)c2)cc1`, the inhibition is -9.88%.

On to `Cc1ccc(S(=O)(=O)N(CC(O)CN2CCCCC2)c2cccc([N+](=O)[O-])c2)cc1` (configuration not stated), for which the inhibition was -12.3%.

As for `CCS(=O)(=O)C1=NSC2=NC(=O)/C(=C\c3cc(C)n(-c4cccc(OC)c4)c3C)C(=N)N21`, the inhibition was 81.8% (active).

In the case of `O=C(/C(=N\O)n1cncn1)c1ccc(Br)cc1Br`, the inhibition is 14.7%.

For the compound `O=C(CN1CCOC1=O)N1CCCC(Nc2ccc(F)c(F)c2)C1` (configuration not stated), the inhibition is 0.32%.

With `O=C1CCCCC1C(=O)c1ccccc1` (configuration not stated), the inhibition is 52.8% (active).

For `O=C(NCCCN1CCOCC1)c1ccccc1NS(=O)(=O)c1ccc(Br)cc1`, the inhibition is 1.32%.

On to `CCc1nn(CC(=O)N2CCN(c3cc(C)ccc3C)CC2)c(=O)c2cc3occc3n12`, for which the inhibition is 3.13%.

Turning to `CCCOc1ccc(CNC(=O)C2CCN(c3nn4c(=O)cc(C)nc4s3)CC2)cc1`, the inhibition was 4.13%.

On to `O=[N+]([O-])c1ccc(NS(=O)(=O)c2ccccc2)c(Cl)c1`, for which the inhibition is 55.9% (active).

As to `O[C@H]1CN(Cc2cccs2)[C@@H](c2ccc(Cl)cc2)C[C@@H]1n1cc(C2CC2)nn1`, the inhibition is -16.1%.

As to `COC(=O)C1=CN(Cc2ccc(OC)cc2)C=C(C(=O)OC)C1c1ccc(O)c(OC)c1`, the inhibition was -26.4%.

For `C=CCOc1ccc(/C=C2\SC(=S)N(CCC(=O)O)C2=O)cc1`, the inhibition is 53.9% (active).

For the compound `Cc1ccc(C(=O)Nc2nnc(C3=COCCO3)o2)cc1C`, the inhibition was 51.4% (active).

`Cc1ccccc1N1CCN(Cc2nc(Cc3ccccc3F)no2)CC1`: the inhibition is 10.3%.
